HPGD inh: HPGD (human) dehydrogenase inhibition. P15428. purified HPGD, NADH fluorescence kinetic, PGE2 substrate. Potency, µM, for inactives: at the highest dose activity change, negative = inhibition, most hits filed as inhibitors. actives 4.3% (n = 150,000). AID 894; active = well fitted inhibition curve with a large enough effect, not every such curve was filed as active; inconclusive = small, poorly fitted or top-dose-only effect, or another doubt; inactive = no such curve, though single readings can be large or run the other way; note: potency is the fitted concentration of half-maximal effect; % is set by controls: 0 for no effect and ±100 for the full control effect
Target sequence (P15428 whole entry, looked up): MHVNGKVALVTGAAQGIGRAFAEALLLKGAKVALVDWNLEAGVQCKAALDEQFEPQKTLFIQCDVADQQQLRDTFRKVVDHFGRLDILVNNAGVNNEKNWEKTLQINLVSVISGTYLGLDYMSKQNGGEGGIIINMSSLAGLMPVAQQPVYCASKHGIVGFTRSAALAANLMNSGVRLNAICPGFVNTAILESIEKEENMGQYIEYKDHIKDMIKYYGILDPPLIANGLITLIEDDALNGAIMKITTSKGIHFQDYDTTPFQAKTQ
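20 nM HPGD preincubated 15 min at room temperature with compound in 50 mM Tris-HCl pH 8, 0.01% Tween 20. Started with 1 mM NAD+ and 30 uM prostaglandin E2; NADH fluorescence (360/450 nm) read 5 times over 30-s intervals, last minus first.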
HttQ103 aggreg: reduces HttQ103-GFP aggregates in PC12 cells | AID 1688 | Potency, µM (series often up to 46.1 µM), for inactives: at the top dose activity change, negative = inhibition, most hits filed as inhibitors | actives 1.1% (n = 220,000) | PC12 HttQ103-GFP aggregates, Acumen cytometry, 40 h; note: potency is the fitted concentration of half-maximal effect; % is set by controls: 0 for no effect and ±100 for the full control effect; nearly all actives have a fitted effect of over 60% in size
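Quantitative HTS on tebufenozide-induced (100 nM) PC12 cells stably expressing polyQ103 Huntingtin exon 1–GFP. Reduction of bright GFP aggregates, detected by laser scanning cytometry after lysis, identified actives across the titration.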
IMPase Li inh: membrane-permeable IMPase blocker, potentiated with lithium. CHO-M1 cells, IP1 TR-FRET (IP-One), carbachol + lithium. Potency, µM (titrated, usually from 59.4 µM), without a hit: at the highest dose activity, negative = IMPase inhibition, hits mostly inhibitors. actives 0.35% (n = 210,000). AID 1457;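 note: IP1 builds up when IMPase is blocked and the TR-FRET signal falls; potency is the fitted concentration of half-maximal effect; plate controls were basal vehicle for no effect and high inhibitor control for full effect; nearly all actives have a fitted effect of over 50% in size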
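Concentration–response in CHO-M1 cells, lithium-potentiated; 30 min at 37C. IP1 detected by competitive TR-FRET after 10 min lysis at RT. Hill-fitted AC50.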
HTT ATP protect: cytoprotection in Huntington HTT-Q103 PC12 cell model. AID 1471. actives 0.14% (n = 230,000). PC12 HTT-Q103 induced, cytoprotection, ATP luminescence, 40 h. Potency, µM (highest dose often 56.4 µM), for the others: cytoprotection (ATP increase), actives largely listed as activators; note: potency is the fitted concentration of half-maximal effect; % of control where 0% means no effect; nearly all actives have a fitted effect of over 45% in size
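Stable PC12 Q103-GFP cells in serum-supplemented, phenol red-free DMEM; induction by tebufenozide at 100 nM final; compound dose series; cell viability quantified luminescently from ATP.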
ALDH1A1 block: ALDH1A1 (human) enzyme inhibition. actives 7.3% (n = 220,000). Potency, µM (series often up to 75.3 µM), for inactives: at the highest dose activity, negative = inhibition, most hits filed as inhibitors. P00352. Purified ALDH1A1, NADH fluorescence, propionaldehyde substrate; active = well fitted inhibition curve with a large enough effect, not every such curve was filed as active; inconclusive = small, poorly fitted or top-dose-only effect, or another doubt; inactive = no such curve, though single readings can be large or run the other way;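 note: potency is the fitted concentration of half-maximal effect; plate controls were no enzyme wells and a reference inhibitor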
Target sequence (P00352 whole entry, looked up): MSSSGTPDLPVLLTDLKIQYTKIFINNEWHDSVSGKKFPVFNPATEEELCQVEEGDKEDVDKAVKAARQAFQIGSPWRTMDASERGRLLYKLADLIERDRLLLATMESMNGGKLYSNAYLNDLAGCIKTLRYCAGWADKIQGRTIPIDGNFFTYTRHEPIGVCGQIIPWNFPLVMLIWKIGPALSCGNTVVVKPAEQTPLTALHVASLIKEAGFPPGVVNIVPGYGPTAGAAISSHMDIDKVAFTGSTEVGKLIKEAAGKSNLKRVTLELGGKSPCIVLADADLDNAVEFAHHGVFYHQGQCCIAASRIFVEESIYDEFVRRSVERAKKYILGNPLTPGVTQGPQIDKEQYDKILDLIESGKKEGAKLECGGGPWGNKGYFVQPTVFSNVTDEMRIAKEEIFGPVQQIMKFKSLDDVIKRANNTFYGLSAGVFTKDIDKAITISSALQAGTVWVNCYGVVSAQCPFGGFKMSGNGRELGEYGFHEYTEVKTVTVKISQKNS
IMPase inh: cell-permeable inhibitors of inositol monophosphatase (IMPase) | P97697 | CHO-M1 cells, IP1 accumulation, HTRF TR-FRET ratio | inhibition (IP1 accumulation), % at 46.1 µM | 120,000 tested, under 10 active | AID 901; active = well fitted curve in the direction sought with a large enough effect in the signal ratio, not every such curve was filed as active; inconclusive = small, poorly fitted or top-dose-only effect, or a change in a side signal; inactive = no such curve, though single readings can be large or run the other way; the % refers to the signal ratio;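 note: cells stimulated with carbachol in lithium chloride buffer; plate controls were DMSO basal wells for no effect and reference inhibitor wells for full effect; higher means more IMPase inhibition seen as more IP1 and lower FRET ratio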
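The IP-One HTRF competitive assay in carbachol-stimulated CHO-M1 cells quantifies cellular IP1. Compounds spanned up to 46 uM final, and activity is expressed as AC50 from concentration-response fits of the ratio and donor data.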
An asterisk follows results filed as active; ? = inconclusive; nt = not tested or not shown; [ ] = another dose, or the depositor's remark. Only some compounds are listed: those with a hit (about 9.4% of all), similar ones and a draw of the others. Unless noted, calls come from the whole dose curve; as a rule, active = well fitted curve in the direction sought with a large enough effect; inconclusive = small, poorly fitted or top-dose-only effect, or another doubt; inactive = no such curve, though single readings can be large; an effect the other way counts as inactive or inconclusive.

SMILES	HPGD inh	HttQ103 aggreg	IMPase Li inh	HTT ATP protect	ALDH1A1 block	IMPase inh
CCC(CC)C(=O)Nc1ccc(Sc2ccc([N+](=O)[O-])cc2)cc1	nt	2%	nt	-66%	1.1µM*	16
CCn1c(SCC(=O)NCc2ccco2)nnc1C(C)C	-22%	25%	-4%[38.3 µM]	-1%	4µM*	10
CCOC(=O)c1sc2nc(CSc3ccccc3)nc(N3CCCN(C)CC3)c2c1C	nt	?	12%	-65%	28µM*	nt
COc1ccc(N2C(=O)NC3CC2(C)Oc2ccc(Cl)cc23)cc1OC (configuration not stated)	-1%	5%	-2%[38.3 µM]	9%	-2%	-1
Cc1ccc(C[C@H](Cc2nc3ccccc3[nH]2)c2nc3ccccc3[nH]2)cc1	nt	nt	nt	-9%	nt	nt
CCC/C=N/NC(=O)c1cccc(Br)c1	nt	11%	7%	-29%	25µM*	nt
COc1ccc(NCc2ccc([N+](=O)[O-])s2)c(OC)c1	-14%	?	2%	14%[10 µM]	25µM*	nt
Cc1cc2ccccc2n1CCNC(=O)c1ccccc1F	nt	nt	nt	nt	nt	-17
Cc1ccc(S(=O)(=O)Nc2ccc(NC(=O)c3cccs3)cc2)cc1	nt	-25%	8%	-13%[10 µM]	28µM*	nt
CC(C)CCSc1nc2c(c(=O)n(C)c(=O)n2C)n1Cc1ccccc1Cl	nt	nt	nt	nt	nt	12
Nc1ccc(S(=O)(=O)Nc2nccc(/C=C/c3ccc(Cl)cc3Cl)n2)cc1	nt	6%[9.22 µM]	nt	27%[10 µM]	nt	nt
COc1ccc2c(c1)C(=O)[C@@H](OC(=O)NC1CCCC1)[C@H](c1ccc(OC)c(Br)c1)O2	-6%	nt	10%	-20%	-8%	nt
Cc1sc2ncnc(N/N=C/c3ccccc3O)c2c1C	-19%	2.5µM*	-8%	-73%[10 µM]	-3%	nt
O=C(c1ccco1)N1CCN(C(c2ccccc2Cl)c2nnnn2Cc2cccs2)CC1 (configuration not stated)	-10%	20%	-3%[38.3 µM]	12%	13µM*	17
O=C(CCc1nnc(-c2ccccc2)o1)NC1CCCCC1	nt	-4%[9.22 µM]	6%	-8%[10 µM]	1%	nt
Cc1ccc(CCNC(=O)c2cccc(Nc3nc4ccccc4nc3-n3nc(C)cc3C)c2)cc1	nt	nt	nt	nt	nt	-2
O=C(c1ccco1)N1CCN(C(=O)N2CCOCC2)CC1	-11%	-6%	-10%[38.3 µM]	-24%	32µM*	-1
OCCSc1ncnc2c1oc1ccccc12	25µM*	1%	-13%[38.3 µM]	-15%[0.074 µM]	?	0
CCCCc1cc2c(cn1)=C(OC(=O)c1cnc3ccccc3n1)C(C)(OC(=O)CC)C(=O)C=2 (configuration not stated)	-8%	4%[9.22 µM]	5%	-5%[10 µM]	3.2µM*	nt
CNC(=S)N(Cc1ccc2c(c1)OCO2)C1CC(=O)N(c2ccc(F)cc2)C1=O (configuration not stated)	-6%	8%	0%[38.3 µM]	-1%[10 µM]	-2%	5
O=C(Nc1ccccc1)c1ccccc1NC(=O)C1CCCCC1	-26%	9%	2%[38.3 µM]	-22%	-2%	-9
Cc1cccc(N(CC(=O)NCCSCc2ccccc2)S(=O)(=O)c2ccccc2)c1C	nt	nt	nt	nt	nt	2
CC(=O)c1cccc(S(=O)(=O)NC2CCCCCC2)c1	-14%	-21%	4%	3%[10 µM]	10µM*	nt
CCc1cccc(CC)c1N(COC)C(=O)Cn1nnc2ccccc21	-10%	4%	-2%[38.3 µM]	-1%	-6%	-2
CC(=O)OCC(=O)Nc1ccc([N+](=O)[O-])cc1Cl	nt	-10%	17%	-27%	8%	nt
SMILES	HPGD inh	HttQ103 aggreg	IMPase Li inh	HTT ATP protect	ALDH1A1 block	IMPase inh
CCCn1c(-c2ccc(F)cc2)nc2c(N3CCN(Cc4nc(OC)cc(OC)n4)CC3)nc(C)nc21	-23%	nt	-1%	-58%	-14%	nt
CCOc1ccc(OCc2cccc(C(=O)N3CCCC3)c2)cc1	-11%	15%	20%[38.3 µM]	-121%[0.074 µM]	-5%	5
N/C(Cc1ccccc1)=N\OC(=O)c1cccc2ccccc12	2.5µM*	12%	-8%	nt	-6%	nt
CC(C)C[C@@H](CC(=O)N[C@@H](CCC(=O)O)CC(=O)O)NC(=O)[C@@H]1CCCC[C@H]1NC(=O)C[C@H](CCCN)NC(=O)C[C@H](CO)NC(=O)[C@@H]1CCCC[C@H]1N	-2%	nt	3%	?	-3%	nt
COC(=O)[C@@]1(Cc2ccc(OC)cc2)[C@@H]2C(=CC(=O)[C@H]2CC(=O)C(=O)N(C)C)CN1C(=O)c1ccccc1	-1%	?	4%	?	5%	nt
Cc1ccc(NC(=S)NCCc2c[nH]c3ccccc23)cc1	1%	0%	3%[38.3 µM]	-5%	-5%	4
Cc1cccc(C)c1-n1c(C)cc(/C=N\Nc2ccc([N+](=O)[O-])cn2)c1C	-20%	?	50%[38.3 µM]	-40%	10µM*	5
CCOC(=O)Cc1csc(NC(=S)NC(=O)c2ccc(C)cc2)n1	nt	7%	nt	-62%[10 µM]	40µM*	1
CCOC(=O)c1ccc2c(c1)[nH]c(=S)n2CC	nt	-16%[9.22 µM]	4%	-5%[10 µM]	25µM*	nt
Cc1ccc(CSc2ncn(-c3ccccc3)n2)cc1	20µM*	4%	82%[38.3 µM]	-23%	16µM*	17
COCc1cc(Sc2ccc(Br)cc2)nc(-c2ccccc2)n1	-1%	-13%	3%[38.3 µM]	-6%	-1%	3
COc1cccc(OC)c1C(=O)N1CCOCC1	-7%	12%	-3%	-9%[0.074 µM]	-1%	-6
Cc1cn(S(=O)(=O)c2ccc(Br)c3ccccc23)cn1	3%	-32%	11µM*	15%[10 µM]	1%	?
CC(C)c1ccc(N(CC(=O)NN=C2CCN(C)CC2)S(=O)(=O)c2ccccc2)cc1	nt	-13%	-1%	-17%	?	nt
Cc1ccc(SCCNC(=O)c2ccccc2C)cc1	16µM*	8%	40%[38.3 µM]	0%	5%	6
Nc1nc2c(nc(Br)n2[C@@H]2O[C@H]3COP(=O)(O)O[C@@H]3[C@H]2O)c(=O)[nH]1	nt	nt	nt	-9%[1.9 µM]	nt	4
C=C1C[C@@]23CC4C5[C@@]6(C)C[C@H](O)C[C@@]57C2[C@H](O)[C@@H]1[C@H](O)[C@H]3[C@H]7N4C6	2%	nt	6%	-29%	9%	nt
C=CCn1c(NC(=O)c2ccc(Br)o2)c(C(=O)OCC)sc1=S	16µM*	-10%	-8%[38.3 µM]	5%[10 µM]	3.5µM*	10
c1ccc(C(c2ccccc2)N2CCN(Cc3nnnn3C3CCCC3)CC2)cc1	-4%	?	12%[38.3 µM]	-9%[10 µM]	11µM*	1

From PubChem BioAssay
